According to PubChem BioAssay:
Active and inactive are the calls of the source.

Legend:
[1] = tested on: Plasmodium falciparum Sir2 (PF13_0152, Sir2A); experiment: pfSir2 binders on small-molecule microarrays, primary screen, biochemical, small-molecule microarray, 635 nm fluorescence (AID 1098); details: small-molecule microarray binding, fluorescence 635 nm; higher = more signal;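 further: score merges spot fluorescence intensity with its signal-to-noise ratio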
[2] = small-molecule microarray binders of probe aDKK1, primary screen, biochemical, biotinylated probe, 635/667 nm fluorescence (AID 1099); details: higher = more signal;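 further: score merges 667nm spot fluorescence with signal to noise across triplicate slides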
[3] = small-molecule microarray binders of probe aCHRDL2, primary screen, biochemical, biotinylated probe, 635/667 nm fluorescence (AID 1100); details: higher = more signal
[4] = splicing luciferase reporter signal modulators, primary screen, spliceosome inhibition project, cell-based, HEK293, splice +/- reporter (AID 1101); details: luminescence, 24 h, higher = more signal, called active from +8 up or from −8 down;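 further: HEK293 cells carrying a splicing-competent luciferase reporter gene; test concentration not given here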
[5] = biological target: Fibroblast growth factor 10 (Homo sapiens) (UniProt O15520); experiment: FGF10 binders on small-molecule microarrays, primary screen, biochemical, small-molecule microarray, 635 nm fluorescence (AID 1102); details: FGF10 binding, fluorescence 635 nm, higher = more signal
Fibroblast growth factor 10 (Homo sapiens), sequence (O15520 whole entry, looked up): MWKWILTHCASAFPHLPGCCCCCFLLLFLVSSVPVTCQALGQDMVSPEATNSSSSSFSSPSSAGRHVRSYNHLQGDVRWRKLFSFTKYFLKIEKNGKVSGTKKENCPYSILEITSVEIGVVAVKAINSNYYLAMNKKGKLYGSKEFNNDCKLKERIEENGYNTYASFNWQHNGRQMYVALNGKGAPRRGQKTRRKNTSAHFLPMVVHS

[6] = tested on: glycogen synthase kinase-3 (GSK3A per assay name; protocol says GSK3B); experiment: GSK3 binders on small-molecule microarrays, primary screen, biochemical, small-molecule microarray, 635 nm fluorescence, GSK3A (AID 1103); details: small-molecule microarray binding, fluorescence 635 nm; higher = more signal; further: the record names both GSK3A and GSK3B
[7] = biological target: Epidermal growth factor receptor (Homo sapiens) (UniProt P00533); experiment: EGFR binders on small-molecule microarrays, primary screen, biochemical, small-molecule microarray, 635 nm fluorescence (AID 1104); details: EGFR binding, higher = more signal;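 further: score merges 667 nm emission intensity with spot signal to noise over triplicate slides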
Epidermal growth factor receptor (Homo sapiens), sequence (P00533 whole entry, looked up): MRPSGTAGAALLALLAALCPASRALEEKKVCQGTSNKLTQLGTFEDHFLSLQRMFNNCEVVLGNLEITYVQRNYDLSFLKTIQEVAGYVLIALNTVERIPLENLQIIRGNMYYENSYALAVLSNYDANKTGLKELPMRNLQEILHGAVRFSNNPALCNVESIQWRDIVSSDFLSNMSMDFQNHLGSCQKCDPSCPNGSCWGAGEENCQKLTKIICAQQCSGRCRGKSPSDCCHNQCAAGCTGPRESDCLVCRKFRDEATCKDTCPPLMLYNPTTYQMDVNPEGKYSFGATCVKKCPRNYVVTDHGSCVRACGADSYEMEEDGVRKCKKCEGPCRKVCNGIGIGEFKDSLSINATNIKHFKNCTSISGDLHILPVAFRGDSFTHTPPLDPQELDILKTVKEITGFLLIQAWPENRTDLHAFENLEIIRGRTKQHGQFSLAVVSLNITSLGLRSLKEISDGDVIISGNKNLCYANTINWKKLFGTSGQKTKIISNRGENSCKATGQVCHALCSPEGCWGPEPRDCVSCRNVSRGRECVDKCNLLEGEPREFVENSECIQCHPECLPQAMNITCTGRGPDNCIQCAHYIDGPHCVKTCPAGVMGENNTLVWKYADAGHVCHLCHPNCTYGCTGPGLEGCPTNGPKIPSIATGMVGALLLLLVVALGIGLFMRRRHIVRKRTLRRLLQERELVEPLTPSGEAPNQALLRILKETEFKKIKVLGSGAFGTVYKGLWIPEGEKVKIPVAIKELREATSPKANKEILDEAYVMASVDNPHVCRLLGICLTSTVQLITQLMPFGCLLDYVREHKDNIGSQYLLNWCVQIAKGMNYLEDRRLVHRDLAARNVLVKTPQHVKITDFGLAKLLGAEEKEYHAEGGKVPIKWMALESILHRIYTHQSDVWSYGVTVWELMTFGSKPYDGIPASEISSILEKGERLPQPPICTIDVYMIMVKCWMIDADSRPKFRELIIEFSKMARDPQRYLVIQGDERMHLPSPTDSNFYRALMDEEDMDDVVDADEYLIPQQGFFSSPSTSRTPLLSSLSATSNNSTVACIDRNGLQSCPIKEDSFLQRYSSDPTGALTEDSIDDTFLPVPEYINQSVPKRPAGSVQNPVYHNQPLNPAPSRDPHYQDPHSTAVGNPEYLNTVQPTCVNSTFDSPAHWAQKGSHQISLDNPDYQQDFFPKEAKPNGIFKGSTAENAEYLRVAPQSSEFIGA

[8] = biological target: Follistatin-related protein 3 (Homo sapiens) (UniProt O95633); experiment: FSTL3 binders on small-molecule microarrays, primary screen, biochemical, small-molecule microarray, 635 nm fluorescence (AID 1105); details: FSTL3 binding, higher = more signal;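 further: score merges emission near 667 nm and signal to noise per printed spot across three slides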
Follistatin-related protein 3 (Homo sapiens), sequence (O95633 whole entry, looked up): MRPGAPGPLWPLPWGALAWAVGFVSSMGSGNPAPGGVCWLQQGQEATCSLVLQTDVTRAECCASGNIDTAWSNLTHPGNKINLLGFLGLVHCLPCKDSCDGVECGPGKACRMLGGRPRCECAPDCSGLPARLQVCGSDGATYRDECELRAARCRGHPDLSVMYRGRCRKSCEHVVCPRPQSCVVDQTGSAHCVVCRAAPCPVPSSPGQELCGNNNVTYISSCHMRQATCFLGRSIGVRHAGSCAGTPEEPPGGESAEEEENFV

[9] = biological target: Dickkopf-related protein 1 (Homo sapiens) (UniProt O94907); experiment: DKK1 binders on small-molecule microarrays, primary screen, biochemical, small-molecule microarray, 635 nm fluorescence scan (AID 1106); details: DKK1 binding, higher = more signal;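 further: score merges emission near 667 nm with signal to noise over three replicate slides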
Dickkopf-related protein 1 (Homo sapiens), sequence (O94907 whole entry, looked up): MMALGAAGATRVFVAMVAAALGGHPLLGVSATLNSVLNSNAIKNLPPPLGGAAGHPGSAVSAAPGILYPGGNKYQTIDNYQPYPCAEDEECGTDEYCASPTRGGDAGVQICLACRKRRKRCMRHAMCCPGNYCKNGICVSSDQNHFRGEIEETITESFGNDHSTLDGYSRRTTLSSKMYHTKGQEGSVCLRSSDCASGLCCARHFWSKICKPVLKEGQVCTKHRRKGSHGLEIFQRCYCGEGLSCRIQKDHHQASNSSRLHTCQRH

[10] = tested on: Inhibin beta A chain (activin A); experiment: INHBA (activin A) binders on microarrays, primary screen, biochemical, small-molecule microarray, 635 nm fluorescence scan (AID 1107); details: small-molecule microarray binding, higher = more signal;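 further: mouse activin A protein probed at 4.33 µg/mL on printed slides; score merges bound-protein fluorescence near 667 nm with spot signal-to-noise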
[11] = tested on: Human papillomavirus type 1a protein E7 (residues 44-93); experiment: HPV1a E7 fragment binders on microarrays, primary screen, biochemical, small-molecule microarray, residues 44-93, 635 nm fluorescence (AID 1108); details: small-molecule microarray binding, fluorescence 635 nm; higher = more signal;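 further: E7 fragment applied at 1 µg/mL in TBST for 1 h at 4 C; score combines spot fluorescence with its signal to noise ratio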
[12] = modulators of HCV replicon luciferase signal, primary screen, HCV replication inhibitor project, Huh7 cells, luciferase reporter (AID 1109); details: 48 h, higher = more signal;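 further: huh7 hepatoma cells harbouring a luciferase neomycin HCV replicon reporter; luciferase luminescence as measure of HCV replicon replication; test concentration not given here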
[13] = biological target: Left-right determination factor 2 (Homo sapiens) (UniProt O00292); experiment: LEFTY2 binders on small-molecule microarrays, primary screen, biochemical, small-molecule microarray, 635 nm fluorescence scan (AID 1110); details: LEFTY2 binding, higher = more signal
Left-right determination factor 2 (Homo sapiens), sequence (O00292 whole entry, looked up): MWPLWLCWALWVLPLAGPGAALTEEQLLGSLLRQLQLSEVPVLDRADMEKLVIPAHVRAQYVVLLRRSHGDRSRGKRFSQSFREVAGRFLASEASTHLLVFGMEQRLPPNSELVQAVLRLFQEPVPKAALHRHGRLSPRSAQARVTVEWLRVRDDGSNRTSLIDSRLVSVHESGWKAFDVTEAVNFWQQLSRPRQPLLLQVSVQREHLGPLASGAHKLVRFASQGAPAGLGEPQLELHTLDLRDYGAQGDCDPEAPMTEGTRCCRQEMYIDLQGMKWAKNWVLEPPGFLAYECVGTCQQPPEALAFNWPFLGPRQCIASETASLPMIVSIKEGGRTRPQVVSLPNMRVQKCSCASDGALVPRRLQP

[14] = biological target: Calmodulin-1 (Homo sapiens) (UniProt P0DP23); experiment: CALM1 binders on microarrays, EGTA buffer, profiling panel, biochemical, small-molecule microarray, Cy5-labelled CALM1 (AID 1111); details: Cy5-CALM1 binding fluorescence, higher = more signal;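 further: labelled calmodulin applied in Tris saline Tween buffer holding calcium plus EGTA and DTT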
[15] = biological target: Calmodulin-1 (Homo sapiens) (UniProt P0DP23); experiment: calcium-bound CALM1 binders on microarrays, profiling panel, artefact control for SMM control-protein annotation, biochemical, small-molecule microarray, Cy5-labelled CALM1, plus calcium (AID 1112); details: Cy5-CALM1 binding fluorescence, higher = more signal;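 further: score merges spot fluorescence with signal to noise from triplicate slides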
[16] = small-molecule microarray binders of probe aWnt5a, primary screen, biochemical, biotinylated probe, 635/667 nm fluorescence (AID 1113); details: higher = more signal;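 further: score merges 667 nm fluorescence intensity with signal-to-noise per printed feature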
[17] = small-molecule microarray binders of probe aShh, primary screen, biochemical, biotinylated probe, 635/667 nm fluorescence (AID 1114); details: higher = more signal;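 further: probe is biotin-labelled aShh protein from a stem cell growth factor screen; measures binding of labelled protein to compounds printed on the slide; score merges feature fluorescence at 667 nm with signal-to-noise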
[18] = small-molecule microarray binders of probe aNog, primary screen, biochemical, biotinylated probe, 635/667 nm fluorescence (AID 1115); details: higher = more signal;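 further: probe is biotinylated aNog protein used at 0.15 µg/mL for 1 h at 4 C; z-score combines 667 nm fluorescence of each spot with its signal to noise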
[19] = biological target: Torsin-1A-interacting protein 1 (Homo sapiens) (UniProt Q5JTV8); experiment: LAP1 binders from COS7 cell lysate, primary screen, small-molecule microarray, 635/667 nm fluorescence (AID 1116); details: COS7-hLAP1 lysate binding, 635 nm fluorescence, higher = more signal
Torsin-1A-interacting protein 1 (Homo sapiens), sequence (Q5JTV8 whole entry, looked up): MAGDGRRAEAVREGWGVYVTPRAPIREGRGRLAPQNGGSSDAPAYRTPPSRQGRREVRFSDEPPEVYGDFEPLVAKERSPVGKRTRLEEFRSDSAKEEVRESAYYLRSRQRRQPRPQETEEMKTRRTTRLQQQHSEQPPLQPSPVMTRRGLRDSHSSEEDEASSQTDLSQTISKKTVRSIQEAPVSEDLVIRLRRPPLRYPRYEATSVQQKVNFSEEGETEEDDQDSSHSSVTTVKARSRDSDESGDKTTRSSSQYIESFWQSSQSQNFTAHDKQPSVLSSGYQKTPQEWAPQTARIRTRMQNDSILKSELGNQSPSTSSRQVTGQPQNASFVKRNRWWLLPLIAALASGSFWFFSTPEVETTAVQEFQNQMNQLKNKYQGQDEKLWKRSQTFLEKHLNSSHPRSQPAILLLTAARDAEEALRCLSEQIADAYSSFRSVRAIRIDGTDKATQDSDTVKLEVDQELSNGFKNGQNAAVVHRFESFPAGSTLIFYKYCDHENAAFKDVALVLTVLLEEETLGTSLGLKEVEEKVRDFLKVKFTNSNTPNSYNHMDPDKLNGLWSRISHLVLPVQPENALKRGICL

[20] = biological target: Alpha-bungarotoxin (Bungarus multicinctus) (UniProt P60615); experiment: alpha-bungarotoxin binders on microarray, profiling panel, artefact control for SMM control protein annotation, biochemical, small-molecule microarray, Alexa647 label, 635/667 nm fluorescence (AID 1117); details: alpha-BTX-A647 binding fluorescence, higher = more signal
Alpha-bungarotoxin (Bungarus multicinctus), sequence (P60615 whole entry, looked up): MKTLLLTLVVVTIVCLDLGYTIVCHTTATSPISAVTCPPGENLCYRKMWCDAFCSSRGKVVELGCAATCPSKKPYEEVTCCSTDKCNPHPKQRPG

SMILES	composite z-score [1]	composite z-score [2]	composite z-score [3]	z-score [4]	composite z-score [5]	composite z-score [6]	composite z-score [7]	composite z-score [8]	composite z-score [9]	composite z-score [10]	composite z-score [11]	z-score [12]	composite z-score [13]	composite z-score [14]	composite z-score [15]	composite z-score [16]	composite z-score [17]	composite z-score [18]	composite z-score [19]	composite z-score [20]
CO[C@@H]1COC(=O)[C@H](COCc2ccccc2)NC(=O)CC=C[C@@H](C)[C@H](OC)COC(=O)[C@@H](C)NC(=O)CC=C[C@H]1C	1.57	-0.556	-0.97	0.0772 (inactive)	0.0278	-0.314	0.378	0.754	1.16	1.84	-0.747	-0.536	0.583	-1.78	-2.61	-0.18	0.0062	-0.643	0.343	-1.31
CCOC(=O)[C@H](Cc1ccccc1)NC(=O)CCC1CC(OC(=O)NCc2ccc3c(c2)OCO3)CC2(CCCC(COC(=O)NCCOC)O2)O1 (stereo not given in full)	0.857	-0.219	-0.49	-0.991 (inactive)	1.28	1.2	0.584	1.01	0.437	-0.169	1.36	-1.08	0.545	0.353	-0.194	-0.124	-0.153	-0.0524	0.609	0.591
CCOC(=O)CCN1C(=O)[C@H]2[C@H]3[C@H](O)[C@H](O)CC(=NOCC(C)C)[C@@H]3CC[C@H]2C1=O	0.816	-0.823	-1.74	0.66 (inactive)	-0.0809	1.06	0.406	1.04	1.78	1.28	-0.998	-0.488	1.01	-1.92	-1.74	-0.284	-0.0471	-0.255	-0.202	-0.799
CCN1C(=O)[C@H]2[C@H]3[C@H](O)[C@H](O)CC(=NOC(C)CN4CCCc5nc(C)c(C)cc54)[C@@H]3CC[C@H]2C1=O (stereo not given in full)	0.333	0.0478	-0.598	0.189 (inactive)	0.784	0.901	0.692	0.783	0.713	0.907	0.562	-1.21	0.803	-0.528	-1.03	-0.0478	0.275	0.182	0.304	-0.0882
C=CC[C@@H]1C=C[C@H](ON=CC[C@@H]2C=C[C@H](OC(C)=O)[C@@H](COC(C)=O)O2)[C@@H](CO)O1	1.01	0.182	-0.293	0.743 (inactive)	0.262	0.765	0.661	1.17	0.764	0.211	1.25	0.563	0.514	0.501	-0.0909	0.423	0.113	-0.467	0.223	1.86
CCOC(=O)[C@H](Cc1ccccc1)NC(=O)CCC1CC(OC(=O)NCc2cccc3ccccc23)CC2(CCCC(COC(=O)NCc3ccc4c(c3)OCO4)O2)O1 (stereo not given in full)	0.216	-0.0102	-0.343	0.277 (inactive)	0.587	-0.0333	0.179	0.224	0.141	0.325	0.524	1.08	0.284	-0.29	-0.457	-0.104	0.214	-0.299	0.629	-0.382
COC(=O)[C@H](C)NC(=O)CCC1CC(OC(=O)NCc2ccc3c(c2)OCO3)CC2(CCCC(COC(=O)NCCC(C)C)O2)O1 (stereo not given in full)	0.624	-0.076	-0.434	0.0265 (inactive)	0.412	0.69	0.0295	0.505	0.205	-2.25	1.37	-0.166	0.694	-0.107	-0.682	-0.0977	-0.0553	-0.0047	0.302	1.48
CCOC(=O)[C@H](Cc1ccccc1)NC(=O)CCC1CC(OC(=O)NCCc2ccc(F)cc2)CC2(CCCC(COC(=O)NCCC(C)C)O2)O1 (stereo not given in full)	1.16	-0.226	-0.415	-0.0793 (inactive)	0.52	1.01	0.396	1.18	0.648	0.0186	1.4	-0.833	0.676	-0.0594	-0.478	-0.164	-0.253	-0.0524	0.523	0.633
C=CCOCC1CN2[C@@H](CC[C@@H](C)[C@@H]2c2ccc(Br)cc2)C(=O)O1 (stereo not given in full)	-0.316	-0.182	-0.165	0.597 (inactive)	-0.342	-0.255	-0.014	-0.293	0.0635	0.757	0.157	-0.121	0.0328	-0.457	-0.78	-0.219	-0.154	-0.196	0.0323	0.101
CCN1C(=O)[C@H]2[C@H]3[C@H](O)[C@H](O)CC(=NOCC(C)C)[C@H]3CC[C@H]2C1=O	0.301	-0.311	-0.621	0.72 (inactive)	0.531	0.636	0.732	0.732	0.817	0.122	-0.0775	0.295	0.535	-0.185	-0.987	-0.0542	-0.138	-0.238	0.152	-0.14
CO[C@@H](C(C)C)[C@@H](C)C1OC(=O)CC1O (stereo not given in full)	-0.595	-0.148	-0.0917	0.94 (inactive)	-0.114	-0.051	-0.57	-0.552	-0.166	0.253	-0.175	0.975	0.0752	-0.32	0.192	-0.232	-0.171	-0.478	-0.214	-0.427
O=C1[C@H]2[C@H]3[C@H](O)[C@H](O)CC(=NOC[C@@H](O)COCc4ccco4)[C@@H]3CC[C@H]2C(=O)N1Cc1ccccc1	-0.422	-0.316	-0.611	-0.153 (inactive)	0.146	1.34	0.603	1.51	0.833	1.34	1.48	-0.114	1.19	-0.754	-1.55	-0.152	-0.0866	-0.529	0.77	0.238
